A short description of test [1]: qHTS assay to identify small molecule agonists of the progesterone receptor (PR) signaling pathway - cell viability counter screen (AID 1346799; calls by dose curve; note: nearly all actives have a fitted effect of over 45% in size). Summed up:
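Multiplexed viability read: CellTiter-Glo luminescence, 30 min RT, following LiveBLAzer FRET measurement on PR-UAS-bla HEK293T cells exposed to compounds 16 hr.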

The nature of test [2]: qHTS assay to identify small molecule antagonists of the TGF-beta/Smad signaling pathway - cell viability counter screen (AID 1346824). Note: nearly all actives have a fitted effect of over 50% in size. The method in brief: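 SBE-bla HEK 293T cells, incubated overnight, then compound plus 0.25 ng/mL TGF-beta1 (stock added) for 5 hr at 37 C. Viability was read in the same wells by CellTiter-Glo luminescence after 30 min at room temperature.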
For orientation: qHTS replaces the single test concentration by a dilution series.

The nature of test [3]: qHTS assay to identify small molecule agonists of the TGF-beta/Smad signaling pathway - cell viability counter screen (AID 1346829). Note: top concentration of the series differs between compounds; nearly all actives have a fitted effect of over 45% in size. The method in brief: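 After overnight seating at 37 C and 5% CO2, reporter cells got compounds for 5 hr and FRET substrate for 2 hr; cell viability then came from CellTiter-Glo luminescence.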
The nature of test [4]: qHTS assay to identify small molecule agonists of the TGF-beta/Smad signaling pathway (AID 1346859; active = well fitted activation curve with a large enough effect in the signal ratio in the repeat runs, not every such curve was filed as active; the % refers to the signal ratio; note: series mostly up to about 77 µM). Summed up: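 Screening used HEK 293T SBE-bla cells at 4,000/well. Test agents: 5 hr, 37 C. Detection: FRET substrate, 2 hr RT, then excitation 405 nm with emissions at 460 and 530 nm.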
Test [5] in a line: Human pregnane X receptor (PXR) small molecule agonists, qHTS cell viability counter screen (AID 1346977). Note: nearly all actives have a fitted effect of over 50% in size. The method in brief:
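In each well, the PXR reporter HepG2 line was checked for viability: CellTiter-Fluor reagent added 23hr post-dosing, fluorescence read after 1hr incubation at 37C.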

Test [6] is described as follows: Caspase-3/7 induction in CHO-K1 cells by small molecules, qHTS cell viability counter screen (AID 1346979). Note: nearly all actives have a fitted effect of over 35% in size. The method in brief: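 Following a 5hr settling period, CHO-K1 cells at 1,500 per well received DMSO-dissolved compounds. Cell viability was quantified 16hr later by CellTiter-Fluor fluorescence, measured after 1hr with reagent at 37C.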
A short description of test [7]: Caspase-3/7 induction in CHO-K1 cells by small molecules, qHTS assay (AID 1346980). Note: nearly all actives have a fitted effect of over 15% in size. The method in brief:
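Wild-type CHO-K1 cells exposed to compounds for 17hr at 37 C, 5% CO2. Caspase-3/7 activity then measured by Caspase-Glo 3/7 luminescence after 30min at room temperature.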

Test [8] is described as follows: Caspase-3/7 induction in HepG2 cells by small molecules, qHTS cell viability counter screen (AID 1346981). Note: series mostly up to about 92 µM; nearly all actives have a fitted effect of over 30% in size. The method in brief: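 In this quantitative HTS counter screen, compounds delivered in DMSO were left on unmodified HepG2 cells for 16 hr at 37 C. Viability was then determined fluorometrically with CellTiter-Fluor, in parallel with caspase-3/7 induction in the same wells.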

The target in test [9] is Nuclear receptor subfamily 1 group I member 2 (Homo sapiens) (UniProt O75469). Kind of test: Human pregnane X receptor (PXR) small molecule agonists, qHTS assay (AID 1346982). Note: nearly all actives have a fitted effect of over 35% in size. Note: potency is the fitted concentration of half-maximal effect. The method in brief: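 Reporter HepG2 cells expressing PXR-Luc are cultured in charcoal-stripped FBS (5%), treated with compounds for 24 hr at 37 C, and assayed by ONE-Glo luminescence after 30 min at room temperature.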
Sequence of Nuclear receptor subfamily 1 group I member 2 (Homo sapiens) (O75469 whole entry, looked up): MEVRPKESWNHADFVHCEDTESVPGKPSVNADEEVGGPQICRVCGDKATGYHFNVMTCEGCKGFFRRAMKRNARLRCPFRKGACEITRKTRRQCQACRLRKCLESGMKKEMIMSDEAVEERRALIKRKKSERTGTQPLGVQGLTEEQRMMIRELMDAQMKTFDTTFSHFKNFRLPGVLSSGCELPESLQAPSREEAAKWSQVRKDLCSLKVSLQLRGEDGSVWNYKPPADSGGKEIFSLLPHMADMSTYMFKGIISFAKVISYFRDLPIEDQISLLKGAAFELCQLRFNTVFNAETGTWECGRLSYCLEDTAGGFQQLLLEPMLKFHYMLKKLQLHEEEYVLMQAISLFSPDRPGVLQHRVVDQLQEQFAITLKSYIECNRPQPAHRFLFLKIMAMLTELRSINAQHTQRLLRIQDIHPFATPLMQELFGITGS

In test [10] the target is Cytochrome P450 2C19 (Homo sapiens) (UniProt P33261). The test is described as follows: Cytochrome P450 Family 2 Subfamily C Member 19 (CYP2C19) small molecule antagonists: luciferase reporter qHTS assay (AID 1671197). Note: nearly all actives have a fitted effect of over 65% in size. Note: potency is the fitted concentration of half-maximal effect. Summed up: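 Inhibition of CYP2C19 was scored from loss of luminescence in a P450-Glo proluciferin substrate assay, NADPH-started and run 1 h at 37C, with ketoconazole as positive control.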
Sequence of Cytochrome P450 2C19 (Homo sapiens) (P33261 whole entry, looked up): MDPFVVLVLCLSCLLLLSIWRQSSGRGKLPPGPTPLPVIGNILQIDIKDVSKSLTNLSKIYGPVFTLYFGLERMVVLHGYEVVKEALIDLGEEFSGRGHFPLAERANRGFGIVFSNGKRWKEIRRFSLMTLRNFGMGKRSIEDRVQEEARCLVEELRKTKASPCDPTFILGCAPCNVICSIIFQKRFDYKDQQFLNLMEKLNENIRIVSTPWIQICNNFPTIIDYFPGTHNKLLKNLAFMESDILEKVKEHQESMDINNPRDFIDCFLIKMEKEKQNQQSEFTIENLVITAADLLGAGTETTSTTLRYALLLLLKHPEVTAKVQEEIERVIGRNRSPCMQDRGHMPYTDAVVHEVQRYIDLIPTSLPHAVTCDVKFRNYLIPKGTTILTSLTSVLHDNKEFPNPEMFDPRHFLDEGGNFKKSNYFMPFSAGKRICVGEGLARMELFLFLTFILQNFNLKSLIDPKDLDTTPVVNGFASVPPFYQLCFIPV
(In general: In a reporter assay the amount or activity of a reporter protein is the signal.)

The target in test [11] is Cytochrome P450 2C9 (Homo sapiens) (UniProt P11712). Kind of test: Cytochrome P450 Family 2 Subfamily C Member 9 (CYP2C9) small molecule antagonists: luciferase reporter qHTS assay (AID 1671198). Note: nearly all actives have a fitted effect of over 50% in size. Note: potency is the fitted concentration of half-maximal effect. The method in brief:
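P450-Glo proluciferin substrate with CYP2C9 enzyme; 10 min RT preincubation, then NADPH regeneration 1 h at 37C; luciferin detection reagent 20 min RT, luminescence in relative luminescence units.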

For test [12], the target named is Cytochrome P450 1A2 (Homo sapiens) (UniProt P05177). The test is described as follows: Cytochrome P450 Family 1 Subfamily A Member 2 (CYP1A2) small molecule antagonists: luciferase reporter qHTS assay (AID 1671199). Note: nearly all actives have a fitted effect of over 50% in size. Note: potency is the fitted concentration of half-maximal effect. Summed up:
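Steps: enzyme-substrate mix dispensed; test compounds and furafylline control pinned in; 10 min room temperature; NADPH regeneration solution added, 1 h; reaction stopped with luciferin detection reagent; luminescence read after 20 min.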

In test [13] the target is Voltage-gated inwardly rectifying potassium channel KCNH2 (Homo sapiens) (UniProt Q12809). Kind of test: Human Ether-a-go-go-Related Gene (hERG) channel small molecule antagonists: fluorescence cell-based qHTS assay (AID 1671200). The method in brief: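 In this thallium-flux screen, overnight-cultured U2OS cells bearing the channel are dye-loaded in darkness for an hour, rested 10 min at room temperature, and then monitored kinetically at 480/540 nm for two minutes post-stimulus.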
Sequence of Voltage-gated inwardly rectifying potassium channel KCNH2 (Homo sapiens) (Q12809 whole entry, looked up): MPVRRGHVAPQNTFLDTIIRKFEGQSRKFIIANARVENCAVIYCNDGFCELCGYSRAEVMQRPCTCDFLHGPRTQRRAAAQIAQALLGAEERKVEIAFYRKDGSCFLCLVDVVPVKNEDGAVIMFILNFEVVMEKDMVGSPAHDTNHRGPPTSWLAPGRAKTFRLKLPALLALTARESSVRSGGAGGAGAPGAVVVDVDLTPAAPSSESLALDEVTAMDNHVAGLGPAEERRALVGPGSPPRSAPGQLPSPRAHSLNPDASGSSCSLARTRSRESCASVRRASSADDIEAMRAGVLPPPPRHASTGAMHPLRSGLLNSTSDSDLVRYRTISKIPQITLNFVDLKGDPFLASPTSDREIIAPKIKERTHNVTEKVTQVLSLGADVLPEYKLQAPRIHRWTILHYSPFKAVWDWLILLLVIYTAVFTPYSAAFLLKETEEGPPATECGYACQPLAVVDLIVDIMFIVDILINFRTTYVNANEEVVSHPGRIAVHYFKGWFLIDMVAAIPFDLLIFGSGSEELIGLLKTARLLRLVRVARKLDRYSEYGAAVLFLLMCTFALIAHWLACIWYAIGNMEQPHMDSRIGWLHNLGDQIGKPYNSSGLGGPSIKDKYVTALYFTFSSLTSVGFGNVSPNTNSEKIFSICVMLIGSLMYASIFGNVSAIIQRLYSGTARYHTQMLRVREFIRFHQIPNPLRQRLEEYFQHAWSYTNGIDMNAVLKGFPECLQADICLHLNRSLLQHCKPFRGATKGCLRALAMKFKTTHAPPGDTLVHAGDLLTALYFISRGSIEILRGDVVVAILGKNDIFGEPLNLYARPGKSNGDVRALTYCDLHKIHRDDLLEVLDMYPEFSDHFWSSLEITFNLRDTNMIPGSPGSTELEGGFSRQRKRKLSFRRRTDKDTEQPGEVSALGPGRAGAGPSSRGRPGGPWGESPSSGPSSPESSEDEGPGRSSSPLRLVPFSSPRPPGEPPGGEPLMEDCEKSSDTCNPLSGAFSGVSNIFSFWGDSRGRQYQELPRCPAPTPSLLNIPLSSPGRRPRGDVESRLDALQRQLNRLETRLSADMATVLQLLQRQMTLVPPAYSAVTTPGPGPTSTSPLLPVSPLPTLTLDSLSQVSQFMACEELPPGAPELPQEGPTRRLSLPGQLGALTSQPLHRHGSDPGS
(Block of hERG is tested as a sign of cardiac risk.)

Test [14] concerns the target Cytochrome P450 3A4 (Homo sapiens) (UniProt P08684). Kind of test: Cytochrome P450 Family 3 Subfamily A Member 4 (CYP3A4) small molecule antagonists: luciferase reporter qHTS assay (AID 1671201). Note: nearly all actives have a fitted effect of over 50% in size. Note: potency is the fitted concentration of half-maximal effect. Summed up: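 CYP3A4 activity was followed with a P450-Glo proluciferin substrate. Test compounds in DMSO were preincubated 10 min; NADPH regeneration then ran 1 h, and light output was read 20 min after detection reagent.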

Test [15] has as its target Thyrotropin-releasing hormone receptor (Homo sapiens) (UniProt P34981). The test is described as follows: qHTS assay to identify small molecule antagonists of the thyrotropin-releasing hormone receptor (TRHR) signaling pathway (AID 1346877; active = well fitted inhibition curve with a large enough effect in the repeat runs, not every such curve was filed as active; note: series mostly up to about 51 µM). Summed up:
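Kinetic fluorescence (3 min, 1 s resolution) following stimulation with TRH at 1 nM final; HEK293 cells bearing human TRHR; 5 min compound preincubation at RT; concentration-response over 15 points, triplicates.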

Test [16] has the same target. The test is described as follows: qHTS assay to identify small molecule agonists of the thyrotropin-releasing hormone receptor (TRHR) signaling pathway (AID 1346891; calls by dose curve; note: series mostly up to about 58 µM). Summed up: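 Readout was intracellular calcium fluorescence in TRHR-Hek293 cells. Cells were incubated 18 h, dye-loaded 2 h at 37 °C, and treated with compound in agonist mode.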
Test [17] is described as follows: Caspase-3/7 induction in HepG2 cells by small molecules, qHTS assay (AID 1346978). Note: nearly all actives have a fitted effect of over 15% in size. Summed up:
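Wild-type HepG2 cells, 2,000/well, settled 5 hr at 37 C and 5% CO2, then compound-treated for 17 hr; caspase-3/7 activity read by luminescent Caspase-Glo 3/7 after 30 min at room temperature.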

The target in test [18] is Cytochrome P450 2D6 (Homo sapiens) (UniProt P10635). Kind of test: Cytochrome P450 Family 2 Subfamily D Member 6 (CYP2D6) small molecule antagonists: luciferase reporter qHTS assay (AID 1671196). Note: nearly all actives have a fitted effect of over 50% in size. Note: potency is the fitted concentration of half-maximal effect. Summed up:
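Test chemicals meet CYP2D6 plus proluciferin substrate (10 min, RT); NADPH regenerating solution then drives turnover for 1 h. Detection reagent halts the reaction; luminescence measured after 20 min.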

The target in test [19] is Nuclear receptor subfamily 1 group I member 2 (Rattus norvegicus) (UniProt Q9R1A7). Kind of test: Rat pregnane X receptor (rPXR) activation by small molecules, qHTS assay (AID 1346983). Note: nearly all actives have a fitted effect of over 20% in size. As to conditions: rPXR luciferase reporter cells, One-Glo luminescence, 24 h; max activation: stronger effect = higher value. Summed up:
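Cell-based rPXR activation assay: rPXR cells, 2,000 per well, rested 5hr at 37 C, then exposed to compounds in DMSO for 24 hr at 37 C. Luciferase activity read by One-Glo luminescence after 30 min at room temperature.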

Test [20] concerns the target Nuclear receptor subfamily 1 group I member 2 (Homo sapiens) (UniProt O75469). The test is described as follows: Human pregnane X receptor (PXR) activation by small molecules, qHTS assay (AID 1346985). Note: nearly all actives have a fitted effect of over 40% in size. The method in brief: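 DPX-2 cells (HepG2 co-transfected with a PXR response element and a CYP3A4-promoter luciferase construct) were seeded at 2,000 per well, rested 5 hr at 37C, then exposed to DMSO-dissolved compounds for 24 hr. Activation was read as luciferase luminescence.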

Structures are written as SMILES. Where “and” joins values, the source holds several entries; their conditions need not be identical. Equal entries are not always repeated. Results filed as inconclusive are left out. Where a structure was tested more than once in an assay, its records may differ in their call. Calls of active or inactive are those of the source. Unless noted, calls come from the whole dose curve; as a rule, active = well fitted curve in the direction sought with a large enough effect in the repeat runs; inconclusive = weak or mixed curves; inactive = no such curve, though single readings can be large; an effect the other way counts as inactive or inconclusive.
% is set by controls: 0 for no effect and ±100 for the full control effect.

Sequence of Cytochrome P450 2C9 (Homo sapiens) (P11712 whole entry, looked up): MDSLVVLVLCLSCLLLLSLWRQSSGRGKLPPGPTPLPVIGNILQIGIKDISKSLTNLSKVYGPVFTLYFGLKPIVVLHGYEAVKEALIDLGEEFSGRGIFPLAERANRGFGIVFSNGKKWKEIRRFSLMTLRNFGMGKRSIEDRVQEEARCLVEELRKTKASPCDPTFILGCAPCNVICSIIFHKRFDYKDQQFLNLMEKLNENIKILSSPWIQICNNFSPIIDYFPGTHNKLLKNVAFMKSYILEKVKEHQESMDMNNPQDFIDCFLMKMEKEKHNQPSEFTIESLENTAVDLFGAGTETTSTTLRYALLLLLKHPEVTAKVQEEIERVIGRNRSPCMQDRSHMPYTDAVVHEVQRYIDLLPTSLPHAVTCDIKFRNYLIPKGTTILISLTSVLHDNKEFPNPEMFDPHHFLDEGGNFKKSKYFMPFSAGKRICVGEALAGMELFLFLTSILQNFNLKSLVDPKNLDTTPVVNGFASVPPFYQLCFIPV
Sequence of Cytochrome P450 3A4 (Homo sapiens) (P08684 whole entry, looked up): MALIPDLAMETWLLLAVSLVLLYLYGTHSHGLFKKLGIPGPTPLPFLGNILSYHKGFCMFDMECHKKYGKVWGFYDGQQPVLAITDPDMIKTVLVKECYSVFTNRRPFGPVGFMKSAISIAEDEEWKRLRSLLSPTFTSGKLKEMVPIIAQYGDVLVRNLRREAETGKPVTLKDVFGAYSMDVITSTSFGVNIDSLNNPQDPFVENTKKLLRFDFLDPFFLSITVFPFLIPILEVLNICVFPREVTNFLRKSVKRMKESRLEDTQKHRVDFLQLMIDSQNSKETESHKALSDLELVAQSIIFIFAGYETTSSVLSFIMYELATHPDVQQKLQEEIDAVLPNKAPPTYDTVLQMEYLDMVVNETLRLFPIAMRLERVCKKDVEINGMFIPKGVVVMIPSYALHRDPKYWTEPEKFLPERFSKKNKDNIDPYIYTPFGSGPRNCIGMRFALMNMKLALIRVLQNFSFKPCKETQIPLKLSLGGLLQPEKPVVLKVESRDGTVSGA
Sequence of Thyrotropin-releasing hormone receptor (Homo sapiens) (P34981 whole entry, looked up): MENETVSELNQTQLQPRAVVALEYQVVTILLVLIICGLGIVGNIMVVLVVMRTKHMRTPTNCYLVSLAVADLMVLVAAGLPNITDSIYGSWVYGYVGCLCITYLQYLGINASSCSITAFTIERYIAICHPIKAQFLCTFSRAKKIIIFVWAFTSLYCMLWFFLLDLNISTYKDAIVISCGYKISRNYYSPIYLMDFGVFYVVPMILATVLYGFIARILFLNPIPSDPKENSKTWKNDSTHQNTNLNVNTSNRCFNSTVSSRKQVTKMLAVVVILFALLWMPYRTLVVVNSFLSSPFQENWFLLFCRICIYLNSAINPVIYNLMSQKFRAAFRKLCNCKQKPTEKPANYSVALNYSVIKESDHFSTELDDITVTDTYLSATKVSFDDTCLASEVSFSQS
Sequence of Cytochrome P450 1A2 (Homo sapiens) (P05177 whole entry, looked up): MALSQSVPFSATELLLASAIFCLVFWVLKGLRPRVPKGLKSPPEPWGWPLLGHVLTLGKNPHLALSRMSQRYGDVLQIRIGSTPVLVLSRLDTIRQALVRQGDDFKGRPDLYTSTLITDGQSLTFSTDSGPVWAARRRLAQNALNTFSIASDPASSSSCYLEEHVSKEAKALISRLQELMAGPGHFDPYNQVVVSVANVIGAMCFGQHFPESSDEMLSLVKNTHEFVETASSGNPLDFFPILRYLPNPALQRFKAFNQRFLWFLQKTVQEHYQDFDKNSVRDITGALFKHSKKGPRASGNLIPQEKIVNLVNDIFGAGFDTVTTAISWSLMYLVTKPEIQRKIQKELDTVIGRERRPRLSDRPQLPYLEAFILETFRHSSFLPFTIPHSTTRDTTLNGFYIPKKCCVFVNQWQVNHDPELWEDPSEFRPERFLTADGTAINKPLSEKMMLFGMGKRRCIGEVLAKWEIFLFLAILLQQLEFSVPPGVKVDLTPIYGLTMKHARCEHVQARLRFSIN
Sequence of Cytochrome P450 2D6 (Homo sapiens) (P10635 whole entry, looked up): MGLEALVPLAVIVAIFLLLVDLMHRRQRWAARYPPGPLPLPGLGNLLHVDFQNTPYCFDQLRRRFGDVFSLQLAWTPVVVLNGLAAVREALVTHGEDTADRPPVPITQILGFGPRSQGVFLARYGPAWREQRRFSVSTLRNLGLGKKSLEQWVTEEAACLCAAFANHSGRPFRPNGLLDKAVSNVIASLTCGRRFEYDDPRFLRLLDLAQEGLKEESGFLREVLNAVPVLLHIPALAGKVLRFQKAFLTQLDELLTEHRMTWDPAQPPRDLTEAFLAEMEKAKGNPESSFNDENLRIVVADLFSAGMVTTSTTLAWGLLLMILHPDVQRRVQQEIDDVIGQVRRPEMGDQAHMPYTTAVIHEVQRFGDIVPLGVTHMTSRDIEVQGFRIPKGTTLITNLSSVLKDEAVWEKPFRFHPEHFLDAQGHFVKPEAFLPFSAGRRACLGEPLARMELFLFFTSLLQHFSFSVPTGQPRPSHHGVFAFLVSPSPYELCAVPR
Sequence of Nuclear receptor subfamily 1 group I member 2 (Rattus norvegicus) (Q9R1A7 whole entry, looked up): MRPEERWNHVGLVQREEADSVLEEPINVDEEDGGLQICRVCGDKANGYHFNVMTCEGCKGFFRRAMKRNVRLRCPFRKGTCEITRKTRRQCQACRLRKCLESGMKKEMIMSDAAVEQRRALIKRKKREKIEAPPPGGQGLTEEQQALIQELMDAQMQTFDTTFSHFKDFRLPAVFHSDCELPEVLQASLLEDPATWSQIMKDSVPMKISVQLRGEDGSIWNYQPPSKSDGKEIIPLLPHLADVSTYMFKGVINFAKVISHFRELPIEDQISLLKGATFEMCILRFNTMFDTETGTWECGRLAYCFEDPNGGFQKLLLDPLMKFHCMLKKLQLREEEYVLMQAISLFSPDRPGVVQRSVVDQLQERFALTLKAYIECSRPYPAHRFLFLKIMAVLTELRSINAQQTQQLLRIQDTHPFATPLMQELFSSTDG

`CCOC(=O)NNc1nncc2ccccc12`: the Potency result in [1], in [2], in test [3], in test [5], in test [6] and in test [8] was “inactive” each time. Further, the Potency entry in [9], in [10], in test [11] and in [14] was “inactive” in each case. For the same molecule, the molecule was classed as inactive in [4], in test [7] and in test [13]. Moreover, the Potency in [12] was 20 µM (active).
On to `CC(C)(C)[C@@H](O)[C@@H](Cc1ccc(Cl)cc1)n1cncn1`, for which the Potency entry in test [1], in test [2], in test [3], in test [15], in test [5] and in test [17] was “inactive” each time. Further, the Potency entry in test [6], in test [8] and in test [12] was “inactive” throughout. The call in [16], in test [7] and in test [13] was inactive. The Potency is 34.1 µM (active) in [9]; 250 nM (active) and 159 nM (active) in [10]; 11.2 µM (active) and 22.4 µM (active) in [11]; 112 nM (active) and 200 nM (active) in [14].
As to `Fc1ccc(Br)cc1`, the Potency result in test [1], in test [2], in test [3], in test [15], in test [5] and in [17] was “inactive” each time. The Potency result in [6], in test [8], in test [9], in [18], in test [11] and in test [14] was “inactive” throughout. The molecule was classed as inactive in [16], in test [7] and in [13]. Also, the Potency was 71.7 µM (active) and inactive in [10]; 40.3 µM (active) and inactive in [12].
On to `CN(C)CCC(c1ccccc1)c1ccccn1` (stereo unspecified), for which the Potency entry in [1], in test [2], in test [3], in test [15], in test [5] and in [6] was “inactive” throughout. Moreover, the Potency entry in [8], in [10] and in test [11] was “inactive” throughout. Moreover, the molecule was classed as inactive in test [4], in test [16], in test [7] and in test [13]. Also, the max activation in [19] is -3.67% (inactive). Further, the Potency is 35.7 µM (active) in [18]; 40 µM (active) and inactive in test [12].
`CC(=O)Nc1cccc(O)c1`: the Potency result in test [1], in test [2], in [3], in test [5], in [17] and in [6] was “inactive” in each case. Further, the Potency entry in test [8], in test [9], in test [20], in [18], in [10] and in test [11] was “inactive” each time. Further, in test [12], the Potency result is “inactive”. Besides, the molecule was called inactive in test [4], in test [7] and in [13]. The max activation in [19] is -2.31% (inactive).
With `O=C(O)CCCC[C@@H]1SC[C@@H]2NC(=O)N[C@@H]21`, the Potency result in test [1], in test [2], in test [3], in [5], in [17] and in test [8] was “inactive” each time. The Potency result in test [9], in test [18], in test [10], in test [11] and in [12] was “inactive” each time. Also, the result in test [4], in test [7] and in test [13] was inactive.
With `CCCCCCCCCCCCOCCO`, the Potency entry in test [1], in test [2], in [3], in [15], in [5] and in test [8] was “inactive” in each case. In test [14], the Potency result was “inactive”. Also, the outcome in [4], in [16], in test [7] and in test [13] was inactive. Moreover, the Potency in [9] is 61.1 µM (active) and inactive; in [10], 25.2 µM (active) and inactive; in [11], 39.9 µM (active); in test [12], 31.7 µM (active) and 34.7 µM (active).
In the case of `O=S(=O)(O)c1ccc2ccccc2c1`, the Potency result in [1], in test [2], in test [3], in test [15], in test [5] and in test [17] was “inactive” in each case. In addition, the Potency entry in test [6], in test [8], in test [9], in [18], in test [10] and in test [11] was “inactive” in each case. In addition, the Potency entry in test [12] and in [14] was “inactive” each time. For the same molecule, the molecule was called inactive in [16], in [7] and in test [13].

(Values after PubChem BioAssay (Tox21).)
